# In the library only some 11% were active in any assay of this set; here they are far more common.
# JMJD2A Tudor: JMJD2A Tudor domain (human) inhibition. O75164. AlphaScreen JMJD2A-Tudor / H3K4me3 peptide binding. Potency, µM (top dose mostly 114 µM), inactives show top-dose activity change, negative = inhibition, usual class: inhibitors. 390,000 compounds, 4.4% hits; also: % is scaled to controls: 0 for no effect and ±100 for the full control effect; nearly all actives have a fitted effect of over 50% in size
# BAZ2B inh: blocks human BAZ2B; AlphaScreen BAZ2B-H3K14Ac peptide displacement; Potency, µM (top dose mostly 114 µM), inactives show at the highest dose activity change, negative = inhibition, most hits filed as inhibitors; 360,000 compounds, 4.4% hits; AID 504333; also: % is scaled to controls: 0 for no effect and ±100 for the full control effect; nearly all actives have a fitted effect of over 60% in size
#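 Inhibition is scored as reduced AlphaScreen emission. The BAZ2B/b-H3(5-23)K14Ac complex (50 nM each) in PBS pH 7.4, 0.01% Tween-20 meets compound (up to 110 uM) for 30 min at RT before bead addition.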
# G9a block: inhibitors of human histone lysine methyltransferase G9a; G9a H3K9 monomethylation, AlphaScreen, 2 h; AID 504332; 350,000 compounds, 8.8% hits; Q96KQ7; Potency, µM (series often up to 102 µM), without a hit: top-dose activity, negative = inhibition, most hits filed as inhibitors; also: % is scaled to controls: 0 for no effect and ±100 for the full control effect; nearly all actives have a fitted effect of over 75% in size
# Target sequence (Q96KQ7 913-1193 limits assumed): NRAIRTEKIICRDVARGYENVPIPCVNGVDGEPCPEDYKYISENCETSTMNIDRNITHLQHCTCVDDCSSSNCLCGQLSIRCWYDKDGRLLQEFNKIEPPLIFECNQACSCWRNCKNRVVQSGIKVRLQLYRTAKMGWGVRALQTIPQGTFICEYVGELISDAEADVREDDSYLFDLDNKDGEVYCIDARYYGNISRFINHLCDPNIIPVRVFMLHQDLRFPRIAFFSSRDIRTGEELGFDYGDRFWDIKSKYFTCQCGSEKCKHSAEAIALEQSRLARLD
#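 G9a (20 nM) preincubated 15 min RT with compounds, then 500 nM biotinylated H3K9 peptide and 20 uM SAM added; 2 h RT reaction. Monomethyl-H3K9 product detected by AlphaScreen with anti-H3K9me1 antibody, streptavidin donor and anti-rabbit IgG acceptor beads.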
# VDR inhibitor: inhibitors of human vitamin D receptor; P11473; 400,000 compounds, 0.93% hits; VDR-SRC2-3 peptide fluorescence polarization, 2 h; Potency, µM, for the others: max response, negative = inhibition, actives largely listed as inhibitors; also: % is scaled to controls: 0 for no effect and ±100 for the full control effect
# Target sequence (P11473 whole entry, looked up): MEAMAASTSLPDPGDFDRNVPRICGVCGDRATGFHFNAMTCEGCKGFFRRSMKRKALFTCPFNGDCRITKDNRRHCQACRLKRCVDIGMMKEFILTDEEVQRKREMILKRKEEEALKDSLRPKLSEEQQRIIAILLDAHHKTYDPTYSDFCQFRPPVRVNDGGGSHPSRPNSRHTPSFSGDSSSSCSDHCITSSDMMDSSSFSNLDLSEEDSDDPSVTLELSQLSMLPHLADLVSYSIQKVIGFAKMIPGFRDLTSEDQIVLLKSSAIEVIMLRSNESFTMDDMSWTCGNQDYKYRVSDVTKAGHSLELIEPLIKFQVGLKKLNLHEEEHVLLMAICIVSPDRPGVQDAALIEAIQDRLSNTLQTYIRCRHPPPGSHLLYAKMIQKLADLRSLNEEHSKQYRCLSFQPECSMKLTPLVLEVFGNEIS
#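 Two reagent solutions held at 4 deg C in the dark were dispensed, compounds pinned at 23 nl, and the mixture incubated 2 h at room temperature. Read-out: fluorescence polarization of VDR–SRC2-3 peptide binding.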
# HP1b binding inh: inhibitors of HP1-beta chromodomain binding to methylated histone tails. P83916. AlphaScreen HP1-beta / biotin-H3K9me3 peptide binding. AID 540317. 390,000 compounds, 0.56% hits. Potency, µM (highest dose often 114 µM), for inactives: top-dose activity change, negative = inhibition, usual class: inhibitors; also: nearly all actives have a fitted effect of over 70% in size
#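 Compound inhibition of the preformed complex between 50 nM HP1-beta and 50 nM biotinylated H3K9me3 peptide was read by AlphaScreen. Buffer was PBS pH 7.4 with 0.01% Tween-20. Incubations ran 30 min at room temperature, with 10 ug/mL donor/acceptor beads.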
# PLK1 PBD block: PLK1 (human) polo-box domain binding inhibition. 360,000 compounds, 2.8% hits. P53350. Plk1 PBD binding of FITC phosphopeptide, fluorescence polarization. Potency, µM, without a hit: max response, negative = inhibition, usual class: inhibitors; also: series mostly up to about 57 µM; % is scaled to controls: 0 for no effect and ±100 for the full control effect; nearly all actives have a fitted effect of over 65% in size
# Starred values were filed as active, the others as inactive; ? = inconclusive; / = not tested or not shown; [ ] = dose if it differs, or a comment. Calls follow the shape of the dose curve; as a rule, active = well fitted curve in the direction sought with a large enough effect; inconclusive = small, poorly fitted or top-dose-only effect, or another doubt; inactive = no such curve, though single readings can be large; an effect the other way counts as inactive or inconclusive. Potency is read from the fitted curve at half-maximal effect.
SMILES,JMJD2A Tudor,BAZ2B inh,G9a block,VDR inhibitor,HP1b binding inh,PLK1 PBD block
C/C(=N\Nc1cc(N2CCOCC2)ncn1)c1ccccc1,-21%,8%,/,-11%,8%,-4%
COc1ccc(-c2csc(=Nc3ccccc3)n2CCO)cc1,45µM*,13µM*,40µM*,-15%,?,-21%
O=C(Cc1cccc2ccccc12)Nc1ccc(O)cc1C(=O)O,-27%[57.1 µM],-10%,71µM*,?,0%,27µM*
CCc1cccc(CC)c1NC(=O)Cn1nnc2sc(-c3ccccc3)cc2c1=O,-14%,-4%,10%[59 µM],-11%,26%,/
Cc1ccc(CNC(=O)C2CCN(c3nn4cc(-c5ccc(F)cc5)nc4s3)CC2)cc1,-15%,2%,1%[59 µM],0%,-11%,/
O=C(CSc1n[nH]c(-c2ccccc2Cl)n1)NC1CCCCC1,-6%,-1%,14%,22%,8%,?
O=C(Nc1cccc2cccnc12)c1cccc([N+](=O)[O-])c1,-11%,-32%,79µM*,-17%,25%,-6%
CNc1nc(Oc2cccc(NC(C)=O)c2)c2sccc2n1,/,/,/,/,/,-5%
O=C(Nc1ccc(Cl)c(C(F)(F)F)c1)c1cc2nc(-c3ccc4c(c3)OCO4)cc(C(F)(F)F)n2n1,-1%,-4%,-2%[59 µM],-5%,39%,/
Cc1cc([N+](=O)[O-])nn1CC(=O)N/N=C/c1ccccc1Br,-11%,-8%,6%,1%,9%,4%
Cc1ccccc1CN1CCN(C/C=C/c2ccccc2)CC1,3.2µM*,-31%,?,-6%,?,-4%
CSc1nc(O)c(C(c2ccc(OC(C)C)cc2)c2c(O)nc(SC)[nH]c2=O)c(=O)[nH]1,?,/,/,22µM*,3%,11µM*
COc1ccc2oc(-c3ccco3)cc(=O)c2c1,3%[11.4 µM],-18%,45µM*,-15%,63%,-12%
O=C(/C=C\c1ccco1)NC(=S)Nc1ccccc1O,-12%[11.4 µM],50µM*,45µM*,-16%,-12%,?
O=C(O)C1Nc2c(C(F)(F)F)ccc(Cl)c2C2C=CCC12 (configuration not stated),-26%,?,10µM*,?,-4%,27µM*
CC[n+]1ccc(C[n+]2ccccc2)c2ccccc21,?,10µM*,1.6µM*,-21%,79µM*,-16%
CS(=O)(=O)N1CCC2(CCCN(c3ccncc3)C2)CC1,/,/,-1%[12.7 µM],-3%,/,/
c1ccc(Nc2cccc(Nc3ccccc3)n2)cc1,56µM*,45µM*,7.9µM*,-7%,?,-23%
O=C(C1CCC(=O)N(C2CCCC2)C1)N1CCN(Cc2cccc(Cl)c2)CC1 (configuration not stated),-4%,-5%,7%,6%,23%,0%
CN(Cc1ccco1)c1nc(-c2cccnc2)nc2ccccc12,/,/,-1%[0.501 µM],32µM*,/,/
O=C(NCCN1CCC(n2c(=O)[nH]c3ccccc32)CC1)c1ccc(F)c(F)c1,/,/,/,/,/,-2%
C[N+]1(CC2COC(c3ccccc3)(C3CCCCC3)O2)CCCCC1 (configuration not stated),/,/,?,1%,/,/
COC(=O)/C=C1/SC(=NC(=O)c2ccccc2)NC1=O,?,-35%,22µM*,-21%,15%,-26%
O=C(Nc1ccc(OC(F)(F)F)cc1)c1cc(S(=O)(=O)N2CCCCC2)ccc1N1CCOCC1,/,/,/,/,/,-10%
CCCC(CNC(C)=O)(C1=CCCCC1)c1ccccc1 (configuration not stated),/,/,/,/,/,-12%
SMILES,JMJD2A Tudor,BAZ2B inh,G9a block,VDR inhibitor,HP1b binding inh,PLK1 PBD block
COc1cccc(C(=O)C(CCC#N)c2ccccc2)c1 (configuration not stated),/,/,/,/,/,-8%
Cc1cc(F)ccc1NCc1ccccc1-c1nnc(-c2ccccc2Cl)o1,-28%,-39%,?,-5%,2%,/
COc1ccc(NC(=O)CN(C)C(=O)c2cccc(S(=O)(=O)N3CCN(Cc4ccccc4)CC3)c2)cc1,-22%,?,18µM*,-7%,11%,-14%
CCOc1ccc(S(=O)(=O)NCC2CCCO2)c2ccccc12 (configuration not stated),-11%,0%,39%,-25%,9%,-10%
COCCN1C(=O)/C(=C/c2ccc(N3CCCC3)cc2C)SC1=S,?,8.9µM*,-9%[0.501 µM],0%,-16%,28%
COc1ccc(-n2c(=O)c(C)nc3cnc(Nc4cccc(OC)c4)nc32)cc1,/,/,14%[12.7 µM],4%,/,/
COc1ccc(C(=O)C2CCCN(C(=O)CSC)C2)cc1OC (configuration not stated),-11%,3%,71µM*,-4%,30%,-11%
CCC(=O)N1c2ccccc2CC1C(=O)NCCCN1CCN(c2cc(C)ccc2C)CC1 (configuration not stated),-29%,-22%,10%[59 µM],17%,55%,/
CC1(C2CC2)NC(=O)N(CC(=O)Nc2ccc(SC(F)F)cc2)C1=O (configuration not stated),-12%,/,/,-11%,20%,-7%
COc1cc(CNCCc2c[nH]c3ccccc23)ccc1OCc1ccccc1F,40µM*,35µM*,17%[0.501 µM],-5%,?,-5%
CCCOc1ccc(C2c3c(oc4ccccc4c3=O)C(=O)N2c2nnc(C(C)C)s2)cc1 (configuration not stated),-23%,-29%,?,-15%,6%,/
CCn1c(SCC(=O)c2cc(OC)ccc2OC)nc2c1c(=O)n(C)c(=O)n2C,/,0%,3%[12.7 µM],/,/,/
CCOc1ccc(CN(C)c2nc(-c3cccnc3)nc3ccccc23)cc1OC,?,35µM*,?,-17%,1%,-12%
O=C(Oc1ccccc1)N1CCC2(CC1)CN(c1ncccn1)C2,/,/,32%[12.7 µM],-11%,/,/
Nc1ccc(Oc2cc(N)cc(Oc3ccccc3)c2)cc1,?,50µM*,?,-1%,?,-6%
CSc1ccc(CCNC(=O)Cn2ncc3c(=O)oc4ccccc4c32)cc1,-24%,-33%,-22%[59 µM],-9%,7%,/
CCOc1ccc2nc(/N=C/c3c(C)[nH]n(-c4ccccc4)c3=O)sc2c1,-14%,0%,25µM*,-9%,?,-13%

# From PubChem
